“And” between values parts separate entries of the source, which are not always exact repeats. Equal values may be shown once. Records with an inconclusive call do not appear. Entries that show only a call come without a potency. Where a structure was tested more than once in an assay, its records may differ in their call. The source made the active and inactive calls. Unless noted, calls follow the shape of the dose curve; as a rule, active = well fitted curve in the direction sought with a large enough effect; inconclusive = small, poorly fitted or top-dose-only effect, or another doubt; inactive = no such curve, though single readings can be large; an effect the other way counts as inactive or inconclusive.
Assays:
[1] = Cytometric Cell-Based qHTS for Inhibitors of the mTORC1 Signaling Pathway in MEF (Tsc2-/-, p53-/-) Cells (AID 2660);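 also: Tsc2 and p53 null MEFs carrying empty vector with compound for 24 h; percent of cells above a phospho-rpS6 to PI ratio cutoff in each well; series mostly up to about 38 µM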
Method in brief: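 Immunofluorescence qHTS of rpS6 Ser235/236 phosphorylation: MEFs (Tsc2-/-, p53-/-) treated 24 h, 37 C, in DMEM + 10% FBS. Alexa-488 signal normalized to PI count, referenced to rapamycin (7.5 nM) and DMSO; PI cell number recorded for viability.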

[2] = High Content Imaging Cell-Based qHTS for Inhibitors of the mTORC1 Signaling Pathway in MEF (Tsc2-/-, p53-/-) Cells (AID 2666);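 also: percent of cells scored positive for phospho-rpS6 Ser235/236 immunostaining by imaging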
Method in brief: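 Cells were plated, dosed with compound after 24 hrs, and incubated another 24 hrs at 37 degree Celsius. Fixed cells were immunostained for phospho-rpS6 Ser235/236 and counterstained, and the normalized signal was scored as % active cells against rapamycin and DMSO controls.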

[3] = High Content Imaging Cell-Based qHTS for Inhibitors of the mTORC1 Signaling Pathway in MEF Cells (AID 2667);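 also: Tsc2-/- p53-/- MEFs stably re-expressing wild-type Tsc2 exposed 24 h; series mostly up to about 38 µM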
Method in brief: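 Immunofluorescence for rpS6 phosphorylation in MEFs of Tsc2-/-, p53-/- background rescued with WT Tsc2. Compound exposure lasted 24 hrs. Inhibition was scored against rapamycin-treated control wells.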

[4] = Cytometry Cell-Based qHTS for Inhibitors of the mTORC1 Signaling Pathway in MEF cells (AID 2668);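 also: Tsc2-/- p53-/- mouse embryonic fibroblasts stably re-expressing wild-type Tsc2; percent cells positive for phospho-rpS6 Ser235/236 relative to propidium iodide stain; series mostly up to about 38 µM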
Method in brief: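 Tsc2-/-, p53-/- MEFs re-expressing WT Tsc2; cpd 24 hrs, 37 degree Celsius; PFA fix, Alexa-488 p-rpS6 (Ser235/236) Ab 2 hrs RT, PI counterstain; Acumen 488nm scan; p-S6/PI ratio → % positive cells; PI count = viability.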

[5] = biological target: Ubiquitin carboxyl-terminal hydrolase 2 (Homo sapiens) (UniProt O75604); test: qHTS Validation Assay for Inhibitors of Ubiquitin-specific Protease USP2a Using CHOP2 as the Reporter (AID 463106); also: potency is read from the fitted curve at half-maximal effect
Sequence of Ubiquitin carboxyl-terminal hydrolase 2 (Homo sapiens) (O75604 whole entry, looked up): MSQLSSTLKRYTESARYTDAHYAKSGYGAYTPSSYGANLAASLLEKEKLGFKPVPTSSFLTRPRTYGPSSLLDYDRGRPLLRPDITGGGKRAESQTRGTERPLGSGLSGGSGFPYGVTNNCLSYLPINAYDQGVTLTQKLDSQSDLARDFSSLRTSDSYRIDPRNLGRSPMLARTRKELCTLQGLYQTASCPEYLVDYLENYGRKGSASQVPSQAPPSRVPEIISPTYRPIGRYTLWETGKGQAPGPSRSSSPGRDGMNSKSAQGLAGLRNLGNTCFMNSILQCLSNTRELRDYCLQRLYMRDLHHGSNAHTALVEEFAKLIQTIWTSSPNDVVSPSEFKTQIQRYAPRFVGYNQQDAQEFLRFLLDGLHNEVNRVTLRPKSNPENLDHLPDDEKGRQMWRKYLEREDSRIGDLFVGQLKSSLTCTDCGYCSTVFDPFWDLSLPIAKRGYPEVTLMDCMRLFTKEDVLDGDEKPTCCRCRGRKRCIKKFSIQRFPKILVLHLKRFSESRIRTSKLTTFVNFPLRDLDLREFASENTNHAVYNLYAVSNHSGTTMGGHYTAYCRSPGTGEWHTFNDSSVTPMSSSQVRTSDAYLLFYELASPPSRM
Method in brief: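 10nM USP2 core + cpd, 30min RT; add 25nM Ub-CHOP2/25nM substrate; 60min RT; FI 485/531nm. Buffer Tris pH 8.0, CaCl2, BME, CHAPS. Norm. to NEM = 100% inhibition; time-zero read flags fluorescent artifacts.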

[6] = biological target: DNA polymerase III PolC-type (Bacillus subtilis (strain 168)) (UniProt P13267); test: qHTS Validation Assay for the Inhibitors of DNA Replication in Gram-Positive Bacteria (AID 485295); also: potency is read from the fitted curve at half-maximal effect
Method in brief: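 First, compound is mixed with the reconstituted replication complex and held at room temperature. Next, circular single-stranded M13Gori with nucleotides starts synthesis. Finally, PicoGreen in EDTA halts the reaction and stains double-stranded product for fluorescence reading.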

[7] = biological target: Tumor susceptibility gene 101 protein (Homo sapiens) (UniProt Q99816); test: qHTS Validation Assay for Iinhibitors of HIV-1 Budding by Blocking the Interaction of PTAP/TSG101 (AID 485342; calls by dose curve)
Sequence of Tumor susceptibility gene 101 protein (Homo sapiens) (Q99816 whole entry, looked up, the tested form may be a part): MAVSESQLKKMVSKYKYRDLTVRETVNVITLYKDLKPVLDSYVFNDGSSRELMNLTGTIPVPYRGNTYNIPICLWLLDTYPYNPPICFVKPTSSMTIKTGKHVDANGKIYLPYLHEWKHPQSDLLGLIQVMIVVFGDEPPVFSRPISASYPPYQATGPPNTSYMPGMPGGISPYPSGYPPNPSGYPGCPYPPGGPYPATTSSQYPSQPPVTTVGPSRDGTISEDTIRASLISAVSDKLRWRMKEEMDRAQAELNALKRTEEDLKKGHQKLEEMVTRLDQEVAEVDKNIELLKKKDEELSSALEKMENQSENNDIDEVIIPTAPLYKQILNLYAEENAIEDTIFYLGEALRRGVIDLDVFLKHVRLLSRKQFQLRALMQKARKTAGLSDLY
Method in brief: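 Binding of a FITC-tagged PTAP-motif peptide (50 nM) to the Tsg101 binding domain (10 uM) is monitored by fluorescence polarization. Compounds are pin-delivered before peptide addition, and incubation runs 20 min at room temperature.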

[8] = qHTS Validation Assay to Find Inhibitors of Chronic Active B-Cell Receptor Signaling (AID 485345; active = well fitted curve in the direction sought with a large enough effect in the main read-out, with a control signal flat, not every such curve was filed as active)
Method in brief: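 Read-out: ratio of filter-corrected green (IkappaBalpha fusion) to red (native) luciferase signal in doxycycline-induced TMD8 cells after 4 h at 37C. Titration spanned 46 uM–3 nM; Data were normalised to basal cells and 10 uM MG-132 wells.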

[9] = biological target: Beta-2 adrenergic receptor (Homo sapiens) (UniProt P07550); test: qHTS validation assay of beta-arrestin-biased ligands of beta2-adrenergic receptor (AID 485366)
Sequence of Beta-2 adrenergic receptor (Homo sapiens) (P07550 whole entry, looked up): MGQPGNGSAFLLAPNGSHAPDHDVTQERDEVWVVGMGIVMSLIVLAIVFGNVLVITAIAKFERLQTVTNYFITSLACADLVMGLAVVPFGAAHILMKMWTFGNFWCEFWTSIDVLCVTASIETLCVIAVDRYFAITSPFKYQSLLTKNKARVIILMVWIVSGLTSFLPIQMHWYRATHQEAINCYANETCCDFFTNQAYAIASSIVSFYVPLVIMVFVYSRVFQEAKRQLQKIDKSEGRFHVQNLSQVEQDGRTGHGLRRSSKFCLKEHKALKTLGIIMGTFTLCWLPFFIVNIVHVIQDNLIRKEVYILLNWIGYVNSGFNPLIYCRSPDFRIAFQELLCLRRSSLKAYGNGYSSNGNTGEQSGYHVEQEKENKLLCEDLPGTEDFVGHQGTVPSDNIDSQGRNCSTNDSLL
Method in brief: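 Arrestin-recruitment (Tango) reporter: ligand-bound beta2-AR recruits beta-arrestin, releasing tTA, which upregulates luciferase. Titrations of up to 46 microM incubated 18 hr at 37 degrees C before luminescent readout.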

[10] = biological target: Thioredoxin reductase 1, cytoplasmic (Rattus norvegicus) (UniProt O89049); test: qHTS Assay for Substrates of Mammalian Selenoprotein Thioredoxin Reductase 1 (TrxR1) (AID 488772);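 also: NADPH fluorescence in the first read after selenite addition and not the 8 min delta; series mostly up to about 57 µM; a drop in NADPH fluorescence below the no-compound background marks a TrxR1 substrate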
Sequence of Thioredoxin reductase 1, cytoplasmic (Rattus norvegicus) (O89049 whole entry, looked up): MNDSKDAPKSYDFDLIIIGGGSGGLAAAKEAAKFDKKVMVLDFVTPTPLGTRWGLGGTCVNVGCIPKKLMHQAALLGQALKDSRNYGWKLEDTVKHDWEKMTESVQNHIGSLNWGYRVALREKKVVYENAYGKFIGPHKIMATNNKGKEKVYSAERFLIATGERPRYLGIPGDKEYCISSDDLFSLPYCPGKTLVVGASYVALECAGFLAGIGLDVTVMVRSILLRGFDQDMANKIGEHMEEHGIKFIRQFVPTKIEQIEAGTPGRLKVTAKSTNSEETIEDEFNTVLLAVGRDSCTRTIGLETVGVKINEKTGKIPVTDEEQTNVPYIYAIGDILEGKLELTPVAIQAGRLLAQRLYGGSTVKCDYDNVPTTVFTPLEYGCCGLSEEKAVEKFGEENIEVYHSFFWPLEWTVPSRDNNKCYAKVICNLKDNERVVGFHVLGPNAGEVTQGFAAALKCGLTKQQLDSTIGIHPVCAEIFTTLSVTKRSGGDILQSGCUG
Method in brief: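 Quantitative HTS in Tris-HCl buffer at pH 7.5 with EDTA and Tween-20, using rat TrxR1, 400 uM NADPH and 400 uM selenite (final). A fall in initial NADPH fluorescence relative to background marked substrate behaviour.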

[11] = biological target: Thioredoxin reductase 1, cytoplasmic (Rattus norvegicus) (UniProt O89049); test: qHTS Assay for Inhibitors of Mammalian Selenoprotein Thioredoxin Reductase 1 (TrxR1) (AID 488773); conditions: Potency: inhibition; also: nearly all actives have a fitted effect of over 40% in size; also: potency is read from the fitted curve at half-maximal effect
Method in brief: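 Steps: enzyme (90 nM) plus NADPH (400 uM final), 5 min at ~22 deg C; compound added, 15 min; selenite (400 uM final) added; fluorescence followed for 8 min. Concentration-response curves derived from the normalized delta values.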

[12] = biological target: Flap endonuclease 1 (Homo sapiens) (UniProt P39748); test: qHTS Validation Assay for the Inhibitors of Human Flap endonuclease 1 (FEN1) (AID 488816); also: potency is read from the fitted curve at half-maximal effect
Sequence of Flap endonuclease 1 (Homo sapiens) (P39748 whole entry, looked up): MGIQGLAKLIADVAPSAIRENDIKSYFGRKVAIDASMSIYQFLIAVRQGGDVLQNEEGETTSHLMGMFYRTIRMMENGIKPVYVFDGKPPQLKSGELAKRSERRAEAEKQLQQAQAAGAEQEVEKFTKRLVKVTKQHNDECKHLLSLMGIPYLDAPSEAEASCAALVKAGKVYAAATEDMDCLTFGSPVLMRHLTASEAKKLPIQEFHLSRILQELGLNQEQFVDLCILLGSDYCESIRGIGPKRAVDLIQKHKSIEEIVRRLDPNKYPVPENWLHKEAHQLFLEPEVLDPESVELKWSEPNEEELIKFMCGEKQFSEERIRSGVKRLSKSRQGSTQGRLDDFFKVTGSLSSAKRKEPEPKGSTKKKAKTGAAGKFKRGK
Method in brief: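 Readings taken at 0 and 15 min after starting the reaction with 50 nM (final) substrate supplied the signal. Compounds had first sat with 10 nM FEN1 reagent for 15 min at room temperature. Values come from Hill-equation concentration-response fits.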

[13] = biological target: M-phase phosphoprotein 8 (Homo sapiens) (UniProt Q99549); test: qHTS Validation Assay for Inhibitors for MPP8 Chromodomain Interactions with Methylated Histone Tails (AID 488949); also: nearly all actives have a fitted effect of over 55% in size; also: potency is read from the fitted curve at half-maximal effect
Sequence of M-phase phosphoprotein 8 (Homo sapiens) (Q99549 whole entry, looked up): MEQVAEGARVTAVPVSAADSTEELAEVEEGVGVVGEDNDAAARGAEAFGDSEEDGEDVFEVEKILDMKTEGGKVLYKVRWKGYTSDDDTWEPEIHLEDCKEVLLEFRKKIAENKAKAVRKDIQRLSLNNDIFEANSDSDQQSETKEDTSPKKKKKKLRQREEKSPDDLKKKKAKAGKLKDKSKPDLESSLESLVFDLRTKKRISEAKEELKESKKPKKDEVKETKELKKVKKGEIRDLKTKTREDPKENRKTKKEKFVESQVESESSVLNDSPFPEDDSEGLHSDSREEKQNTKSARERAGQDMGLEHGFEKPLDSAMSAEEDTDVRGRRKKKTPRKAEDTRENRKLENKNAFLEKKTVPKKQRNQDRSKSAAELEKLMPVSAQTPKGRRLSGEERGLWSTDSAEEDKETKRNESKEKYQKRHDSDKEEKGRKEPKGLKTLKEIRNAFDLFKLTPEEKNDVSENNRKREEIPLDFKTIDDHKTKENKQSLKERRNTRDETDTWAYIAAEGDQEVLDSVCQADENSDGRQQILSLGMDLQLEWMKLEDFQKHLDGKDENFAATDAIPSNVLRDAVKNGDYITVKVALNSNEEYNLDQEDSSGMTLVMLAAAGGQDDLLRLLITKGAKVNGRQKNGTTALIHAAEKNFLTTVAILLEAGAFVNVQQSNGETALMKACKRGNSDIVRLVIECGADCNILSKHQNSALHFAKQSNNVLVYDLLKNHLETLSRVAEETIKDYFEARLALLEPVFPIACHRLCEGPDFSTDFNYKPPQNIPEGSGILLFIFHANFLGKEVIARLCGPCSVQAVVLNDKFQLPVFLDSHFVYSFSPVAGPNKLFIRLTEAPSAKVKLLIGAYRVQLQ
Method in brief: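 50 nM MPP8 + 50 nM b-H3K9me3 peptide, PBS pH 7.4/0.01% Tween-20, 30 min RT; + cpd 30 min RT; + AlphaScreen donor/Ni-chelate acceptor beads 10 ug/mL final, 30 min dark; luminescence read.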

[14] = biological target: Methanococcus maripaludis chaperonin (MmCpn) (UniProt Q6LX38); test: High-Throughput Screening for Modulators of Cytosolic Chaperonin Activity: MmCpn Primary Screen (AID 488978);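 also: 50 nM MmCpn enzyme hydrolysing 30 µM ATP at 37 °C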
Sequence of Methanococcus maripaludis chaperonin (MmCpn) (Q6LX38 1-543): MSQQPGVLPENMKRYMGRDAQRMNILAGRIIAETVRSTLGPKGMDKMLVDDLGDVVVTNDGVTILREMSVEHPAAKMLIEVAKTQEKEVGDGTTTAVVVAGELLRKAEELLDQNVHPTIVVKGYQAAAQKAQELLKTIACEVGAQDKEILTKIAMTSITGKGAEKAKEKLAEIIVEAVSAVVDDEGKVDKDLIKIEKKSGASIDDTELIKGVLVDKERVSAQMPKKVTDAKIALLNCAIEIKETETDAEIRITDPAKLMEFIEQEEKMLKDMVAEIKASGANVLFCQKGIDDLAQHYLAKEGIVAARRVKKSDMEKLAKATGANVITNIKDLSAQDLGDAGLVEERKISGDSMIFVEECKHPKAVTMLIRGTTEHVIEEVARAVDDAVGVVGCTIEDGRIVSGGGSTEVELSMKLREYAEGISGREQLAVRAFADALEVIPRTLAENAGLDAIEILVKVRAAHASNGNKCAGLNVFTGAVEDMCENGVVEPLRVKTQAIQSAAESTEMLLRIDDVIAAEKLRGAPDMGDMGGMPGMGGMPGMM
Method in brief: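 Steps: chaperonin 50 nM final; add compound, 5 min RT; start with ATP, 30 uM final; hold 10 min at 37C; add ADP Transcreener HTRF reagent, 5 min; read ex 320, em 590 and 665 nm.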

[15] = biological target: ATP-dependent 6-phosphofructokinase (Trypanosoma brucei brucei) (UniProt O15648); test: qHTS Validation Assay to Find Inhibitors of T. brucei phosphofructokinase (AID 485368); also: potency is read from the fitted curve at half-maximal effect
Sequence of ATP-dependent 6-phosphofructokinase (Trypanosoma brucei brucei) (O15648 whole entry, looked up): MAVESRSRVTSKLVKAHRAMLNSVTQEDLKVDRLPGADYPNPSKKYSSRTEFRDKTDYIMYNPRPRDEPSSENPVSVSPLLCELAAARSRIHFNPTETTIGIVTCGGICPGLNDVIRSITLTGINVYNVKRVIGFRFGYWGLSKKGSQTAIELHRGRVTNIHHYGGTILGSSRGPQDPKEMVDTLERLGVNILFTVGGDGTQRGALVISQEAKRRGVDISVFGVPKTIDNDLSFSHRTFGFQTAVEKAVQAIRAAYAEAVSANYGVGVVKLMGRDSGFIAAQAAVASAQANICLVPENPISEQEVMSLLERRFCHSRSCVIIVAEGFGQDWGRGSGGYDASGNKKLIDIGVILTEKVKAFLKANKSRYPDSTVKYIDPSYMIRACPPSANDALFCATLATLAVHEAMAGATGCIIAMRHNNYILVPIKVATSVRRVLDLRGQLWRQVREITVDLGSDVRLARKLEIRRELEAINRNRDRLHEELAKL
Method in brief: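 Steps: substrate mix (0.5 mM F6P, 0.1 mM ATP, MgCl2, TEA pH 8.0); compound; 1.25 nM T. brucei PFK; 45 min RT; ATP depletion 10 min; ADP-to-ATP detection 10 min; luminescence read; curve fitting and classification.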

[16] = Quantitative high throughput screen for delayed death inhibitors of the malarial parasite plastid, 96 hour incubation (AID 488745); also: nearly all actives have a fitted effect of over 70% in size; also: potency is read from the fitted curve at half-maximal effect
Method in brief: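 P. falciparum carrying an integrated firefly luciferase reporter, grown in erythrocytes (2% hematocrit, 0.1% parasitemia final) in RPMI 1640/0.5% Albumax, was exposed to compound for 96 h (two generations) at 37 C, 5% CO2. Luminescence decrease indicated growth inhibition.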

[17] = biological target: Chromobox protein homolog 1 (Homo sapiens) (UniProt P83916); test: qHTS Validation Assay for Inhibitors of HP1-beta Chromodomain Interactions with Methylated Histone Tails (AID 488953); also: nearly all actives have a fitted effect of over 50% in size; also: potency is read from the fitted curve at half-maximal effect
Sequence of Chromobox protein homolog 1 (Homo sapiens) (P83916 whole entry, looked up): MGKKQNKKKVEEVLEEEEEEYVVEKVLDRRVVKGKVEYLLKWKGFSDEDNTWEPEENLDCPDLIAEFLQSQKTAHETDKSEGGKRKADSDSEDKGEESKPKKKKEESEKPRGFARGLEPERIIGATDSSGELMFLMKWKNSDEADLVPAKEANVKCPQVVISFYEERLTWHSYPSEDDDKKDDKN
Method in brief: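 HP1-beta (50 nM) was preincubated 30 min at room temperature with biotinylated H3(1-18)K9me3 peptide (50 nM) in PBS pH 7.4, 0.01% Tween-20, then with compounds 30 min. AlphaScreen signal was read after streptavidin donor/nickel chelate acceptor beads (10 ug/mL final).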

[18] = Quantitative high throughput screen for delayed death inhibitors of the malarial parasite plastid, 48 hour incubation (AID 488752); also: nearly all actives have a fitted effect of over 65% in size; also: potency is read from the fitted curve at half-maximal effect
Method in brief: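 Erythrocytes infected with P. falciparum carrying an integrated firefly luciferase reporter (2% hematocrit, 0.1% parasitemia final) were exposed to compounds in RPMI 1640/0.5% Albumax for 48 h at 37 C, 5% CO2. Growth inhibition was scored as reduced luminescence.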

[19] = Validation screen for small molecules that induce DNA re-replication in MCF 10A normal breast cells (AID 463097); also: nearly all actives have a fitted effect of over 60% in size
Method in brief: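 Image-based qHTS: normal breast cells are incubated with compound for 48 hr, stained with Hoechst, and scanned for total nuclear fluorescence. Compounds raising the fraction of nuclei with elevated DNA content count as re-replication inducers.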

Row | Structure (SMILES) | outcome [1] | Potency [2] | Potency [3] | Potency [4] | Potency [5] | Potency [6] | outcome [7] | outcome [8] | outcome [9] | outcome [10] | Potency [11] | Potency [12] | Potency [13] | outcome [14] | Potency [15] | Potency [16] | Potency [17] | Potency [18] | Potency [19]
1 | CN1Cc2sccc2C(c2ccc(O)c(O)c2)C1 (centres undefined) | inactive | inactive | inactive | inactive | inactive | inactive | inactive | inactive | inactive | inactive | 16.8 µM (active) | inactive | inactive | inactive |  |  |  |  | 
2 | CCN(c1nc(N)c(C(=O)N=C(N)N)nc1Cl)C(C)C | inactive | inactive | inactive | inactive | inactive | inactive | inactive | inactive | inactive | inactive | inactive | inactive | inactive | inactive | inactive |  |  |  | 
3 | NCC(O)C1CCCCCCC1 (centres undefined) | inactive | inactive | inactive | inactive | inactive | inactive | inactive | inactive | inactive | inactive | inactive | inactive | inactive | inactive |  | inactive | inactive |  | 
4 | COc1ccc(CCn2nnnc2C2(c3ccc(C)cc3)CC2)cc1 | inactive | inactive | inactive | inactive | inactive | inactive | inactive | inactive | inactive | inactive |  | inactive | inactive | inactive |  |  | inactive |  | 
5 | CC(=O)O[C@H]1Cc2ccccc2N(C(N)=O)c2ccccc21 | inactive | inactive | inactive | inactive | inactive | inactive | inactive |  | inactive | inactive | inactive | inactive | inactive | inactive | inactive |  |  |  | 
6 | CCCn1c(=O)c2[nH]c(C3CCCC3)nc2n(CCC)c1=O | inactive | inactive | inactive | inactive | inactive | inactive | inactive |  | inactive | inactive | inactive | inactive | inactive | inactive | inactive |  | inactive | inactive | 
7 | CCCCCCCCCCCCCCSCC(=O)O | inactive | inactive | inactive | inactive | inactive | inactive | inactive | inactive | inactive | inactive | inactive | inactive | 31.6 µM (active) and inactive | inactive | inactive | inactive | 50.1 µM (active) | inactive | 
8 | COc1ccccc1N1CCN(CCCCN2C(=O)c3ccccc3C2=O)CC1 | inactive | inactive | inactive | inactive |  | inactive | inactive |  | inactive |  |  | inactive |  | inactive | inactive | inactive | inactive | inactive | inactive
9 | O=C(O)C1=CC(=C(c2ccc(O)c(C(=O)O)c2)c2ccc(O)c(C(=O)O)c2)C=CC1=O | inactive | inactive | inactive | inactive | 1.04 µM (active) | 3.36 µM (active) | inactive |  | inactive | inactive |  | 0.134 µM (active) | 178 nM (active) and 238 nM (active) | inactive | 0.0601 µM (active) | inactive | 0.199 µM (active) | inactive | 
10 | C=CC1(C)CC(=O)C2(O)C(C)(O1)C(OC(C)=O)C(O)C1C(C)(C)CCC(O)C12C (centres undefined) | inactive | inactive | inactive | inactive | inactive | inactive | inactive |  | inactive | inactive | inactive | inactive | inactive | inactive | inactive | inactive | inactive | inactive | 
11 | O=C(O)c1cc(=O)cc(C(=O)O)[nH]1 | inactive | inactive | inactive | inactive |  |  | inactive | inactive | inactive | inactive | inactive | inactive | inactive | inactive |  | inactive | inactive |  | inactive
12 | CCCN(CCc1ccccc1)C1CCc2c(O)cccc2C1 (centres undefined) | inactive | inactive | inactive | inactive |  | inactive |  | inactive | inactive | inactive | inactive | inactive | inactive | inactive | inactive | 3.29 µM (active) | inactive | 3.29 µM (active) | inactive
13 | OC[C@H]1O[C@H](n2cnc3c(N[C@H]4CCC[C@@H]4O)ncnc32)[C@H](O)[C@@H]1O | inactive | inactive | inactive | inactive | inactive | inactive | inactive |  | inactive |  | inactive | inactive |  | inactive |  |  | inactive |  | 
14 | c1ccc2c(c1)CCC[C@H]2Nc1nc2ccccc2[nH]1 | inactive | inactive | inactive | inactive | inactive | inactive | inactive | inactive | inactive |  | inactive |  | inactive | inactive | inactive |  |  |  | 
15 | CCCn1c(=O)c(C)cn2nc(N)nc12 | inactive | inactive | inactive | inactive | inactive | inactive | inactive | inactive | inactive | inactive | inactive | inactive | inactive | inactive | inactive |  | inactive |  | 
16 | CC(=O)SC1CC2=CC(=O)CC[C@]2(C)C2CC[C@@]3(C)C(CC[C@@]34CCC(=O)O4)C12 (some centres undefined) | inactive | inactive | inactive | inactive | inactive | inactive | inactive | inactive | inactive | inactive | inactive | inactive |  | inactive | inactive |  |  |  | 
17 | CC(C)C[C@H](NC(=O)C1OC1C(=O)O)C(=O)NCCCCN=C(N)N (some centres undefined) | inactive | inactive | inactive | inactive |  |  |  |  | inactive | inactive | inactive | inactive | inactive | inactive |  | 2.33 µM (active) | 0.006 µM (active) |  | inactive
